Consider 15 compounds from PMC11062922 (Nature Chemical Biology, 2023).

What all share (parameters): species or system human, MV4-11 + K-562 + COLO205 + SK-N-BE2 + OVCAR-8
One assay relates to FGFR1. To be noted: read-out: apparent Kd, n = 1.
For a further assay, the system named is NLK. Conditions: read-out: apparent Kd, n = 1.
The test system of a further assay is ACAD11. Conditions: read-out: apparent Kd, n = 1.
Another assay concerns FRK. To be noted: read-out: apparent Kd, n = 1.
The next assay relates to ULK3. Conditions: read-out: apparent Kd, compound concentrations: 100 nM and 1000 nM (sheet 'Samples'), n = 1.
The test system of another assay is JAK1. To be noted: read-out: apparent Kd, compound concentrations: 100 nM and 1000 nM (sheet 'Samples'), n = 1.
The test system of a further assay is JAK2. Conditions: read-out: apparent Kd, n = 1.
The next assay deals with FYN. To be noted: read-out: apparent Kd, n = 1.
The next assay relates to IRAK4. To be noted: read-out: apparent Kd, n = 1.
Another assay has as its system MAP4K1. To be noted: read-out: apparent Kd, n = 1.
For a further assay, the system named is STK26. Conditions: read-out: apparent Kd, n = 1.
The subject of another assay is ATR. Conditions: read-out: apparent Kd; compound concentrations:100 nM and 1000 nM (sheet 'Samples'); n = 1.
Another assay relates to PRKCB. To be noted: read-out: apparent Kd; compound concentrations: 100 nM and 1000 nM (sheet 'Samples'), CATDS: 3.7076657703329602E-2; n = 1.
In a further assay the test system is CDC7. Conditions: read-out: apparent Kd; compound concentrations: 100 nM and 1000 nM (sheet 'Samples'), CATDS: 3.6033754639237303E-2; n = 1.
Another assay relates to T1, DJA1.
T1 construct: gene DNAJA1
To be noted: read-out: apparent Kd; compound concentrations: 100 nM and 1000 nM (sheet 'Samples'), CATDS: 3.8361892236094597E-2; n = 1.

Another assay concerns CDK5. Conditions: read-out: apparent Kd; compound concentrations: 100 nM and 1000 nM (sheet 'Samples'), CATDS: 1.3495473564992901E-2; n = 1.
The next assay deals with NQO2. Conditions: read-out: apparent Kd; compound concentrations: 100 nM and 1000 nM (sheet 'Samples'), CATDS: 3.2370847772948297E-2; n = 1.
Where [1] appears, read: compound concentrations:100 nM and 1000 nM (sheet 'Samples').

Read-outs that look alike come from different tables or passages of the source.

As for `CC(C)N1CCC(n2cnc(-c3ccc(F)cc3)c2-c2ccnc(N)n2)CC1` [SB-223132], the potency estimated from few doses in the assay on FGFR1 (setting [1]) was 2190 nM; with NLK (setting [1]) it was 195 nM.
Turning to `CCOC(=O)N1CCC(n2cnc(-c3ccc(F)cc3)c2-c2ccnc(N)n2)CC1` [SB-219952], the potency estimated from few doses in the assay with ACAD11 (compound concentrations: 100 nM and 1000 nM (sheet 'Samples'), CATDS: 8.6091938729062605E-3) was 1330 nM; in the assay with FGFR1 (compound concentrations: 100 nM and 1000 nM (sheet 'Samples'), CATDS: 8.7030488552416706E-3), 1280 nM; in the assay with FRK (compound concentrations: 100 nM and 1000 nM (sheet 'Samples'), CATDS: 9.3147950048740498E-3) it was 1050 nM; with NLK (compound concentrations: 100 nM and 1000 nM (sheet 'Samples'), CATDS: 4.0230749785041403E-2), 72.7 nM; in the assay on ULK3 (CATDS: 8.4106356024223894E-3), 1430 nM.
On to `Cl.Nc1c(C(=O)c2cccc(C#CCN3CCCCC3)c2)cnn1-c1ccc(F)cc1` [RO1154461-001], for which the potency estimated from few doses in the assay on FGFR1 (compound concentrations: 100 nM and 1000 nM (sheet 'Samples'), CATDS: 1.0359283946495801E-2) was 1680 nM; with FRK (compound concentrations: 100 nM and 1000 nM (sheet 'Samples'), CATDS: 1.2851217136808301E-2), 829 nM; in the assay on JAK1 (CATDS: 1.11252993768114E-2) it was 1290 nM; in the assay on JAK2 (compound concentrations: 100 nM and 1000 nM (sheet 'Samples'), CATDS: 2.2434778262680002E-2), 240 nM.
Consider `CNC(=O)c1ccccc1Nc1nc(Nc2ccc(N3CCOCC3)cc2)ncc1Cl.Cl` [GSK1576028A], for which the potency estimated from few doses with FGFR1 (setting [1]) is 844 nM; with FYN (setting [1]), 369 nM; with IRAK4 (setting [1]) it was 593 nM; with MAP4K1 (setting [1]), 387 nM; in the assay with STK26 (setting [1]), 1360 nM.
As for `NCCNS(=O)(=O)c1ccc(-c2ccnc3[nH]ccc23)cc1` [GSK977617A], the potency estimated from few doses in the assay on FRK (setting [1]) is 832 nM; in the assay on FYN (setting [1]) it was 1010 nM.
`Cl.Cl.NCC(C(=O)Nc1cc(Br)c(-c2ccnc3[nH]ccc23)s1)c1ccccc1.NCC(C(=O)Nc1cc(Br)c(-c2ccnc3[nH]ccc23)s1)c1ccccc1` (centres unmarked) [GSK1269851A]: the potency estimated from few doses in the assay on ACAD11 (setting [1]) was 1260 nM; in the assay with ATR it was 889 nM; with FGFR1 (setting [1]), 1730 nM; in the assay with FRK (setting [1]), 846 nM; with FYN (setting [1]), 680 nM.
As for `CN1C[C@@H]2Cn3c(c(C4=C(c5cn(C)c6ccccc56)C(=O)NC4=O)c4ccccc43)C[C@H]2C1.Cl` [RO0320234-001], the potency estimated from few doses with ATR is 438 nM; in the assay with FRK (setting [1]), 290 nM; in the assay on FYN (setting [1]) it was 209 nM; in the assay with PRKCB, 28.4 nM.
`O=C1N=C(NCCc2ccc(Cl)cc2)S/C1=C\c1ccc2ncccc2c1` [RO4498479-000]: the potency estimated from few doses with ACAD11 (compound concentrations: 100 nM and 1000 nM (sheet 'Samples'), CATDS: 8.46933106207029E-3) was 852 nM; in the assay with FGFR1 (compound concentrations: 100 nM and 1000 nM (sheet 'Samples'), CATDS: 8.1769993071202692E-3) it was 946 nM; in the assay with FRK (compound concentrations: 100 nM and 1000 nM (sheet 'Samples'), CATDS: 1.0205973298365501E-2), 530 nM; in the assay on FYN (compound concentrations: 100 nM and 1000 nM (sheet 'Samples'), CATDS: 1.0262385049400099E-2), 523 nM; in the assay on JAK1 (CATDS: 7.5180270628035497E-3), 1240 nM; with ULK3 (CATDS: 8.2720873677068606E-3), 913 nM.
On to `Cl.NCc1ccc(-c2nc(-c3ccc(Cl)c(O)c3)c(-c3ccncc3)[nH]2)cc1` [SB-476429-A], for which the potency estimated from few doses with JAK2 (setting [1]) is 347 nM.
For `CCn1c(-c2nonc2N)nc2c(-c3ccccc3)ncc(OCCCN)c21.CCn1c(-c2nonc2N)nc2c(-c3ccccc3)ncc(OCCCN)c21.O=C(O)C(F)(F)F.O=C(O)C(F)(F)F` [GSK260205A], the potency estimated from few doses in the assay on CDC7 was 714 nM; in the assay with NLK (compound concentrations: 100 nM and 1000 nM (sheet 'Samples'), CATDS: 6.7931350663373802E-2), 162 nM.
As to `COc1cccc2c(-c3ccncc3)c(-c3ccc(F)cc3)nn12` [GW468513X], the potency estimated from few doses in the assay with DJA1 is 1520 nM.
On to `CCn1c(-c2nonc2N)nc2c(C#CC(C)(C)O)nc(CN3CCCC3)cc21` [GSK1000163A], for which the potency estimated from few doses in the assay on NLK (compound concentrations: 100 nM and 1000 nM (sheet 'Samples'), CATDS: 0.163177352109245) was 1980 nM.
Take `COc1ccc(Nc2ncc(C#N)c(Nc3ccccc3C(N)=O)n2)cc1N1CCN(C)CC1.Cl` [GSK1558669A]: the potency estimated from few doses is 85 nM in the assay on CDK5; 74.1 nM in the assay with FGFR1 (compound concentrations: 100 nM and 1000 nM (sheet 'Samples'), CATDS: 1.43157906499466E-2); 276 nM in the assay with FYN (compound concentrations: 100 nM and 1000 nM (sheet 'Samples'), CATDS: 8.8706126087949692E-3); 148 nM with IRAK4 (compound concentrations: 100 nM and 1000 nM (sheet 'Samples'), CATDS: 1.0871423307460401E-2); 49.5 nM with JAK1 (CATDS: 1.7272230930398098E-2); 270 nM with MAP4K1 (compound concentrations: 100 nM and 1000 nM (sheet 'Samples'), CATDS: 8.9293608568362503E-3). In addition, the potency estimated from few doses with STK26 (compound concentrations: 100 nM and 1000 nM (sheet 'Samples'), CATDS: 6.0521031511701004E-3) was 1650 nM; in the assay with ULK3 (CATDS: 2.8443328776369899E-2), 20 nM.
Turning to `CCn1c(-c2nonc2N)nc2c(C#CCN)ncc(OCCCN)c21.O=C(O)C(F)(F)F` [GSK561866B], in the assay with JAK2 (compound concentrations: 100 nM and 1000 nM (sheet 'Samples'), CATDS: 0.29802313015986498), the potency estimated from few doses was 12.9 nM.
On to `CN(c1ccc(NC(=O)N2CCN(CCCN3CCOCC3)CC2)cc1)c1ccnc(Nc2ccc(CS(C)(=O)=O)cc2)n1.Cl` [GW830899A], for which the potency estimated from few doses is 2060 nM in the assay on ACAD11 (compound concentrations: 100 nM and 1000 nM (sheet 'Samples'), CATDS: 1.8100646511475499E-2); 552 nM in the assay on NQO2; 1010 nM in the assay with ULK3 (CATDS: 2.3659630965279298E-2).
